Assay in all cases: MAPPIT interaction score (arbitrary units); higher = stronger binary interaction signal, active = hit call of the paper
The target in one assay is Shmt. To be noted: MAPPIT configuration: N-N; pair source set: Curagen_high_conf.
The target of a further assay is Sarm. The note with it: MAPPIT configuration: N-N; pair source set: Curagen_low_conf.
A further assay concerns the target Sms. The note with it: MAPPIT configuration: N-N; pair source set: Finley_Y2H.
In another assay the target is Sas10. The note with it: MAPPIT configuration: N-N; pair source set: Finley_Y2H.
In another assay the target is grau. The note with it: MAPPIT configuration: N-N; pair source set: Lit-BM-16.
Substrate in assay [1]: SNCF
To be noted: MAPPIT configuration: N-N; pair source set: DPIM.

The target in a further assay is Six4. To be noted: MAPPIT configuration: N-N; pair source set: Lit-BS-16.
The next assay concerns the target Snap29. To be noted: MAPPIT configuration: N-C; pair source set: Lit-BM-16.
The target of a further assay is Sid. The note with it: MAPPIT configuration: N-N; pair source set: Curagen_high_conf.
In the next assay the target is Xbp1. To be noted: MAPPIT configuration: N-N; pair source set: Curagen_low_conf.
The target in a further assay is SelR. To be noted: MAPPIT configuration: N-N; pair source set: Curagen_high_conf.
Another assay concerns the target Sce. The note with it: MAPPIT configuration: N-C; pair source set: Lit-BM-16.
The next assay deals with Sirt2. The note with it: MAPPIT configuration: N-N; pair source set: Finley_Y2H.
The target of the next assay is SmydA-8. To be noted: MAPPIT configuration: N-N; pair source set: screen_2.
Another assay concerns the target Slh. The note with it: MAPPIT configuration: N-N; pair source set: Finley_Y2H.
In the next assay the target is Smn. To be noted: MAPPIT configuration: N-C; pair source set: Lit-BM-16.
For a further assay, the target named is Sfp84E. The note with it: pair source set: RRS.
A further assay addresses alc. The note with it: MAPPIT configuration: N-N; pair source set: Lit-BS-16.
For another assay, the target named is robl62A. The note with it: MAPPIT configuration: N-N; pair source set: RRS.
In a further assay the target is ScpX. The note with it: MAPPIT configuration: N-N; pair source set: Curagen_high_conf.

Values without a mark were called inactive.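 Rule for the calls: active = MAPPIT score above the 99th percentile of random reference set scores in the same batch; inactive = at or below it.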

The source of these data is the supplement of paper PMC10105736.
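Note: HEK293T cells with Epo stimulation, STAT-responsive firefly luciferase reporter, fold induction versus unstimulated cells divided by the larger fold induction of two negative controls lacking either bait or prey.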

B1: Pka-R2 (protein)
chain: MSSDSSRRIQVPEELKEVLLQFSISFLVEQPPDVIDYAVEYFTKLQSERPSVSHTDQSTDDQLSVNSQDADAEPPVMASSRRKSVFAEAYDPEADDDDDGATAVFPKTDEQRARLVESVKNVLLFRSLEKEQMNQVLDAMFERKVQPGDFIIRQGDDGDNFYVIESGVYKVYINDKHINTYNHTGLFGELALLYNMPRAATVQAETSGLLWAMDRQTFRRILLKSAFRKRKMYEELLNSVPMLKALQNYERMNLADALVSKSYDNGERIIKQGDAADGMYFIEEGTVSVRMDQDDAEVEISQLGKGQYFGELALVTHRPRAASVYATGGVVKLAFLDVKAFERLLGPCMDIMKRNIDDYESQLVKIFGSKNNITDTR
B1: the MAPPIT interaction score in the assay with Shmt was 0.452.

B2: mRpL24 (protein)
chain: MRLTQYLASKLKNFSNLPKEYIERSKKQVYWQTPKEINYLPRTVERKRFRYTTNRSWTGQFRQQNMPGTVRRKVLVEPIEDWSFFRGDRIEVLVGKDKGKQGIVTQVIPERNWVIVEGLNWHYRKVGGEKEFPGIIIKSEAPLHVTKDIRLVDPSDLQGTDFEWRFTEEGEKVRVSLRSGRIIPIPETNNQTHDYKTPNAYIEREKDTPGAVVGEITFQPKLSTFEMDIMEEMGIKEERTPVKSYWY
Turning to B2, in the assay with Sarm, the MAPPIT interaction score was 0.785.

B3: l(2)34Fc (protein)
chain: MFRLLVLAACLAISVHAYSDGAPKAACRDLTPQHGAKLQVTKPPYSISGPSHVRSDQKLTLTLGGDEFLGFMIQARDGQNRVVGQFQVVDSVHSQTLDCSGKDDTITHLSAQKGKPLTGITFDWIPPAGYKGNVKFMATVVQTGFVYWVGRVTKDIDVE
As for B3, the MAPPIT interaction score with Sms was 0.335.

B4: CG7137 (protein)
chain: MKPFEVPPWEEGADIIEFEPVNPSGNGVAAKKKPKKKKPKKKKAAVPNENLNVNKAAEKFTYRQGRGPLAPPQDSSDDDYEDVEDGIRAMHKVKSGRIEKQRPPTQATKGGKKELKLKPELAQAALEAMEATSSTTPAANSLASKLQSELLGGRFRYINEQLYSTTSRKAEALFRKDSSAFEAYHAGYRQQVEKWPINPLNRIIKTIKKIPKTAIIGDFGCGEGKLAQSVPNKVYSMDLVAARSDIIACNITDTPLQARTLDVAVYCLSLMGTDLNEFFLEANRVLKLHGTVYIAEIQSRFQDVREFVRCLNACGFDLNKKDVAVNYFYFFQFKKMRHVPKNTKMKAFSLKPCLYRKR
In the case of B4, the MAPPIT interaction score is 0.356 with Sas10 and 0.26 with grau.

B5: SmD2 (protein)
chain: MALVKPKSELTPEELARQEEEEFNTGPLSVLTQSVKNNTQVLINCRNNKKLLGRVKAFDRHCNMVLENVKEMWTELPRTGKGKKKVKPVNKDRFISKMFLRGDSVILVLRNPLATAAGK
Regarding B5, the MAPPIT interaction score in assay [1] is 0.49.

B6: CG30031 (protein)
chain: MLKFVILLSAVACALGGTVPEGLLPQLDGRIVGGSATTISSFPWQISLQRSGSHSCGGSIYSSNVIVTAAHCLQSVSASVLQIRAGSSYWSSGGVTFSVSSFKNHEGYNANTMVNDIAIIKINGALTFSSTIKAIGLASSNPANGAAASVSGWGTLSYGSSSIPSQLQYVNVNIVSQSQCASSTYGYGSQIRSTMICAAASGKDACQGDSGGPLVSGGVLVGVVSWGYGCAYSNYPGVYADVAALRSWVISNA
As to B6, the MAPPIT interaction score with Six4 is -0.185.

B7: Syx4 (protein)
chain: MGKDRLPELLQRSLSTNSSNSSSNGSLLLNVYSGTTEFIIGNTGGNNNSYSVVSQNSHSCSNNNSSTEPKDRSSSKMTQYGSNVDDILNPYTEIRQQLAQIAANLETMNRMAQTVNLRTFNENEMDELHNKNLRLGNQLMTRFNDFKANLPAENDYSLEARMKRTLFYGLHQTFINLWHKNELFLQNYETKVKKNLRLHTKIINSEASEQEIELLIENKTTKLFVDNFLQETEKERQTLREMMDRFNELRRLEKSIEEVHALFMRIQTLVMEQSEVIQRVEFHAQQATLHVDKGADELDQAEQHQKKARKKKIMLIVILAAVLLVLLLVGIYL
Take B7: in the assay with Snap29, the MAPPIT interaction score was 3.12.

B8: Pep (protein)
chain: MVSVKVNGNPQNRLVNNAKVNGNMAFRGNQNRNRNFGGGNNNYGGPMGANRMGGMNMSPWESQNPGGGQFGNNMRQGGGQMNAQAINLANNLLNNLFRNQNPPSLLDLPRGGGGMGNRNQRGGPMVSRGGGAGNRLNNRRGQGGGFQNRGATGSGPKPPPKQGGGGIRKQNAFDRAKKLLAKNANQNKKKEPTPGEKKIESPTKESPYASVPNDMFYCHLCKKHMWDANSFENHIKGRTHLMMREGIEESYRLKANMIRQEAKIAEQLKSIEFDRLKRMGKSKQRQLDYCTMCDLNFHGHISTHRKSEGHLQLKKFLHPKCIECNKEFATRIDYDTHLLSAEHLKKAAENNTKVGERKRQTLPISTEEEETRDLRLPQKRKKKPVKKEGEAADGEAKKEGAGDGEGAEGDEAEGEEAKEGEEAADETKEGDELNESQEEEEVALPVDPEDCILDFNDGDEIPSEVDTRLPKYNWQRAVGPGLISKLECYECSVCSKFFDTEVTAEIHSRTATHHRNFLKFINEKSSDTKIAQKRAAAALEENERKKRKVEEAEAPAAEGAAEETTEGAEGELYDPSEATGDDEDVEMVDDNAEGEGEGEGDEEAEAEVEEDGAGQDNGEEEMEAQEEEGQEGEQEPEPEPAPVQTPAPAEPAPPAKTPAKTPTKAAAPAAVASPAAAATSADASPSPAKKATPARAAAGAKATPQRQRARGRYNRY
As to B8, the MAPPIT interaction score in the assay with Sid is -0.865; with Xbp1 it was -0.182.

B9: CG11899 (protein)
chain: MVINFAAGPAKLPEEVLKEVQENLVNCNGSGISVMEMSHRSSNYAKIHDATISDLRELLNVPSNYKILLMQGGGTGQFAAVALNLIGKTGTADYVITGSWSAKAAKEAAQYGTVNAVLPKLAKYTTVPRQETWKLDPNASYVYYCDNETVEGVEFDFVPEVPAGVPLVADMSSNFLSRPFDVSKFGVIYAGAQKNIGPAGTTVIIVRDDLIGKHLKITPSILNFEQMDKNNSLLNTPPTFGIYVMGLVFKWIKRNGGVAGMAKLAAAKSKLIYDTINQSNGFYYCPVDVNVRSRMNVPFRIGSASGDDALEKEFLSKAEAEGMIQLKGHRSVGGIRASLYNAVTLAETQQLANLMLAFYKNNKN
As for B9, the MAPPIT interaction score in the assay with SelR was 0.998.

B10: ord (protein)
chain: MYGETTLNKNHVIKFIKLKINNCLGCDEVEINFSKADNVHIIIYSLVTDMAKDLPAVTPVAQAILLLCSLTYPDSDSLETIPQLKIGKGSVSMSFKVYPVNKEEETEPESESDLDEGPSTSKQALERMVQRAERKAKEASTRNVHSKGIYVNVERRFDMYFALDTVSYYINGGKRQSCPLPEFHAKFFVRPQHSINLLRQLHEKCSGNWLKVIQSDGDGDAFKKFKDPDSPFETFVKLFESNPIKPNDMMGKLAKTCLHVNEAVRLTEREFILEVFNQVRHIFEYITAQEYTVWFLVPCLGDKDQLRSKTLEDFDLTKVRTSIRRAGDTSNIWWDHTDHNIKDILLVAFQLDLATHVNQSVLVISHLETLAEFSTMQYVTAFFMNDFYAKKNTEPKWICHRYLERIIDVALFLGVIVIIEYPSAFTLLQEGRHLIKCFQKENADSSRTSQWEIFEDVVKENESDLEFLKEAVGKVQQNV
Take B10: the MAPPIT interaction score in the assay with Sce is 2.19.

B11: Pgam5 (protein)
chain: MRKLTSFVCGTGAGLAAYYLQRLRDPQTVVQNSWTHSDKPVDPWALWDTNWDCREPRALVRPLRNSQPEEENRYNAELEKAKAKKARHIILVRHGEYLDVGDSDDTHHLTERGRKQAEFTGKRLCELGIKWDKVVASTMVRAQETSDIILKQIDFEKEKVVNCAFLREGAPIPPQPPVGHWKPEASQFLRDGSRIEAGFRRYFHRAYPDQEKESYTLIVGHGNVIRYFVCRALQFPAEGWLRININHASITWLTISPSGNVSIKYLGDSGFMPAELLTNRIPRDVKNVV
Regarding B11, in the assay with Sirt2, the MAPPIT interaction score is 0.996.

B12: Hsp67Bc (protein)
chain: MPDIPFVLNLDSPDSMYYGHDMFPNRMYRRLHSRQHHDLDLHTLGLIARMGAHAHHLVANKRNGELAALSRGGASNKQGNFEVHLDVGLFQPGELTVKLVNECIVVEGKHEEREDDHGHVSRHFVRRYPLPKEFDSDAIVSTLSEDGVLNITVPPLVSKEELKERIIPIKHVGPSDLFQNGNGHKEAGPAASASEPEAK
Regarding B12, the MAPPIT interaction score with SmydA-8 is -0.475.

B13: rux (protein)
chain: MSAPEEHKETPLEVIHEFINGVDDGTIRRDLGEDCILSFYSRNVRGAKAITGFLRNQLTMRYKHEGFEEAAQIEWGDELLLKARFGRSFDSERRRIYEEKERTGTTLHVRPESDDEEVNEKFSSTLITPPRPSSYNLNSLKYVEACGLLNKRNEHIYGGLDMGESCAVHLTLGYRSTFLPGGQVSGFEICLAVYDRGLTSLKRSTLIPPLCSISFARRASARCNPTTDDEEDTEEDSTPPTARRCVRRTLFTEENTQKEEDADFIPVVEQEQPAPQEQPAPQQAEETGEVVIPVDISTALKTTNFSSCTPRKRQQATNGNEVVRKRATGPRRMRF
Take B13: in the assay with Slh, the MAPPIT interaction score was -0.123.

B14: Gem2 (protein)
chain: MQHEPEDQTFQLQALEICEPDSSFDPQKPPESGEEYLMHMFYERKRCPAVVTKRSSKIRNNTGNTTLEMLDNPELPPFKCLLPTPEWRDEQVKSFQAARSQVLVLRKELANNNYDQSGEPPLTSDQEKWKEFCRNQQPLLSTLLHLTQNDLELLLEMLSKWLQDPNTTVDLLHDVWLARWLYATLVCLHLPLEPHVFSTLRYIARTCIHLRNQLKEDEVQRAAPYNLLLTLTVQVFAQNDFKDYI
In the case of B14, in the assay with Smn, the MAPPIT interaction score is 2.73.

B15: Adi1 (protein)
chain: MVQVWYMDTEETDQRLEHHRNPPAYLELDDLYQKTGVEYFKINADEYQSDNTLTELRAKRGYTYDDEITCSEKCLPDYANKLKAFFTEHLHTDEEIRLILEGSGYFDVRDNEDNWLRIKVVKGDLIIIPAGIYHRFTLDTNNFIRTRRYFVGEPVWAPHNRPADEMDCRKSYIKHQSENFVQFNKV
For B15, the MAPPIT interaction score with Sfp84E (MAPPIT configuration: N-C) was 0.249; in the assay with Sfp84E (MAPPIT configuration: N-N) it was 0.123; in the assay with alc, 0.0614; with robl62A, 2.17.

B16: CG32486 (protein)
chain: MSVESSSSAVQQPPSSSNLPLLGDNQAVATTSSASSASSSSTSSSSSSVGGGNVVGVPLDTQGSGEPPAKKQLLDGGGGGATSSSGSSLLSSAAAASGMHEKLAHRISNALCCAVCLDLPKTAMYQCQMGHLMCAACFTHLLADGRLRDQIATCPNCRVEISKSTASRNLAVEKAASELPSECQFCNKEFPYKSLERHEQHECQERPTKCKYHRIGCQWRGPYHETNEHERNCLHPQKSGYEVMAALEAHDDRIKEEKKMFNTLIDLLSYEKIIFNDLQMKPYRTDEYVHKLFYETARFSAFNQQWVVKARINNSQRDPHQSNERTITYQLILKTKTSTPMSIHFFALKGPFSDMKVSTQIYKHEFTETSTESEYYVLPLPDGVGGSGSSECNRMLANKGINFRLLMFLLNK
On to B16, for which, in the assay with ScpX, the MAPPIT interaction score was 4.53 (active).
